Measurements taken from article PMC12136788.
Where a chain is given by its changes, count along the chain named. In all, about 24,000 sequences were measured (“enrichment r”: median about 0.99, highest 2% from about 3.7 on). The full list was thinned out, with the highest values kept by preference.

T1: UNK ZnF1-3 (human, UniProt Q9C0B0 31-174)
T1 sequence: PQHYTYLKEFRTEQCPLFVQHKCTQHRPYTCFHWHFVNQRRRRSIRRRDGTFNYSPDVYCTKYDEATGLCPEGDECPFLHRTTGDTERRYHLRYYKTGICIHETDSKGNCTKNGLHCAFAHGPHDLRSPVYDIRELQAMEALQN

B1: 129698844_129698964_1004_3pUTR_ENSMUSG00000026349_ENSMUST00000027587|mouse|control|control (ssRNA)
RNA: GGGAGUUCUACAGUCCGACGAUCCUGCUAGCACUGAUAAAUUAUCAGAUGCACGGCUAUCUUGAACAGAAGUACUUCCUGAAUUUAGAGGUAUUGGAGCAGGGAACGUUGAUGUUGAUGGUUUCUGAAAGCUUGGGUUGGCAGCAACAGAGGAUUGAGCAUCA
B2: chr1:184247048:184247049:-_ENSMUSG00000047539_ENSMUST00000051431|mus_mus|FALSE|FALSE (ssRNA)
RNA: GGGAGUUCUACAGUCCGACGAUCCUGGAGCUAGAGCCAUAUUCCAAUCUACUUCCUAUUCCGAAGUCGUUUGGAUUUCCUAAGAGAGUCUAUGGCUUCCGUUGCCUUCCGUCGUUUCCGAGGGGACUCCUCACUCUGCCCAGACAACAGAGGAUUGAGCAUCA
B3: chr11:20101544:20101545:+_ENSMUSG00000020149_ENSMUST00000020358|mus_hu|FALSE|FALSE (ssRNA)
RNA: GGGAGUUCUACAGUCCGACGAUCUGCCGCAGCCGCCGCCCUGACUCUCCGCGCCACGGGUAAUCGAAAGAAAGGAAUGAGAUAGGCUGUUCCGGGAGAGCAAACGUCUUCCCCUACUCCGUCCCCUAGAACACAAUCAGCAGCCAACAGAGGAUUGAGCAUCA
B4: chr17:56552419:56552420:-_ENSMUSG00000013236_ENSMUST00000086828|mus_mus|mus_mus_mus_hu_False|68_68 (ssRNA)
RNA: GGGAGUUCUACAGUCCGACGAUCAAAAAAUACACUAUUUAAAAAAAAUGAAAUGUCACGGGAUACAAAAAAAUAUAGAGUUUUAAAAGAAAGCUGGAUUCUGGUCCCAGCCCAGUGUCCCCAGGCUGCAGAGCGGGGAGGAGCCAACAGAGGAUUGAGCAUCA
B5: chr17:56552419:56552420:-_ENSMUSG00000013236_ENSMUST00000086828|mus_mus|mus_mus_mus_hu_False|18_68 (ssRNA)
RNA: B4 RNA with U117G, C119A, C120G, C121G, A122C, G123A, C125G, U126G
B6: chr15:76910149:76910150:-_ENSMUSG00000033565_ENSMUST00000166610|mus_mus|FALSE|FALSE (ssRNA)
RNA: GGGAGUUCUACAGUCCGACGAUCAAUGCUGACGGAGGGAAGUCAUGUCUCUUAGGGGAAAGGAUCAGCUCAUCACUCGCUAUAUAACGCAGCCAAACGGGCUGCCCAACAAGCACGCACACAAGAAAUACUGUUAACAGAAAACAACAGAGGAUUGAGCAUCA
B7: chr17:56552419:56552420:-_ENSMUSG00000013236_ENSMUST00000086828|mus_mus|mus_mus_mus_hu_False|58_68 (ssRNA)
RNA: B4 RNA with G77C, G79C, U81A
B8: chr6:38652254:38652255:-_ENSG00000124767_ENST00000373365|hu_hu|hu_hu_hu_mus_False|58_98 (ssRNA)
RNA: GGGAGUUCUACAGUCCGACGAUCCGAGAACUUCAUAAUGGGAAAAUCAAGCUUCUGCAGGAGGGUCAGUCCAAGAACUCUAGUAUAAAAAUCCAGGGACUUCUUAGGAUCCUUAAUUCUUAGCAUCGUUUGCUGCAGUAGAAACAACAGAGGAUUGAGCAUCA
B9: chr15:37385894:37385895:-_ENSG00000134138_ENST00000382766|hu_mus|motif|central (ssRNA)
RNA: GGGAGUUCUACAGUCCGACGAUCGCUUCCAUCUCUCUCAUCAAUCACGAGGUCAAUGGGCAUUUUUCCCUUCAAACAGCGGAUGUACCGGUGGCAGAAGUUAUCACAUAGUUCGUGGACCUUUUCUAACUCCAGAAGAUGAAACAACAGAGGAUUGAGCAUCA
B10: chr8:29959424:29959425:+_ENSG00000104660_ENST00000321250|hu_hu|FALSE|FALSE (ssRNA)
RNA: GGGAGUUCUACAGUCCGACGAUCGAAGGGCACAUCCAAGCAUCAAAAACAUCAGUCCGAUUGCUCCUCCAAAGGACAAACUAAUCAAAGCUUUGAUGCCUGCCAUGGCGGUGACGUCGCUCCUGGCUCCACGACCCGAGGCGGCAACAGAGGAUUGAGCAUCA
B11: chr13:13598695:13598696:+_ENSMUSG00000005397_ENSMUST00000005532|mus_hu|FALSE|FALSE (ssRNA)
RNA: GGGAGUUCUACAGUCCGACGAUCCACCAAGUCAGUCUCAAAGAGCACCCGGCGCUGCGUGCCGUCCAGCUUCGCCACUUCUAUUCGAUCCAGGUUAGAGUCUGUCCAGAAGAUGUUGCGGCCAAGGUGAUCAACAGCGAUACCCAACAGAGGAUUGAGCAUCA
B12: chrX:73036348:73036349:-_ENSMUSG00000016382_ENSMUST00000114059|mus_mus|FALSE|FALSE (ssRNA)
RNA: GGGAGUUCUACAGUCCGACGAUCUGCGUACUUGGCGUUAUUGUGCUUGUCAUCUUCUGUUAGAUUCCCACUCUUCACAAGGUCAUAGUUAAUGCAGCCUGGUUGGAUGGCGUCAAUUAAAUCCACAACCGCCAAACUGGAGCUCAACAGAGGAUUGAGCAUCA
B13: 70939002_70942968_1374_3pUTR_ENSMUSG00000034761_ENSMUST00000110570|mouse|control|control (ssRNA)
RNA: GGGAGUUCUACAGUCCGACGAUCGCUCCGCUCUGGAAUUCCUGUUUGUUGAUCUAAUGGUAUGACGAAUGAUUGCGUGGGGCUCCAAGUCGUCCUCAUCGCCCUCACUGUAGGGAGCAUGGUUGUCCGGAUUGCUCACCUUGUCAACAGAGGAUUGAGCAUCA
B14: chr8:133807003:133807004:+_ENSG00000129292_ENST00000220847|hu_mus|FALSE|FALSE (ssRNA)
RNA: GGGAGUUCUACAGUCCGACGAUCUUUGUUAAUUGCUUCAAUCUUGGCAGGGUAAUAGCGACAGUCUGUCCAACGAGCCAGUACUUCUUCUCCAGCUUUAAAAUCAAAGAGCUCUUCCUCAUCCUUUAGCCCUUCUUUCCUUAGCAACAGAGGAUUGAGCAUCA
B15: chr2:49628383:49628384:+_ENSMUSG00000026764_ENSMUST00000028102|mus_hu|FALSE|FALSE (ssRNA)
RNA: GGGAGUUCUACAGUCCGACGAUCAUAAGCUUUGCAAAACCUGCCCCACAAGGACCCUUUUAUCAGACCGCAAAUAAUGGUAGAGCAGGUAUAUUGGGCUGGCACUGAUAACAAAAUUAAAGAAUGAAAAAAAUUUAAACAAAUCAACAGAGGAUUGAGCAUCA
B16: chr2:5814250:5814251:-_ENSMUSG00000025816_ENSMUST00000102981|mus_hu|mus_mus_mus_hu_True|68_108 (ssRNA)
RNA: GGGAGUUCUACAGUCCGACGAUCUUCCUUUCAGGCUUCUGAAUUUCUGGUAGAACUGCACAGAAUGGUUUAAUAACUUCUAAAAAUUUGAUGCCCAUGGCUGCUGCUGGGGAGGCCCAGGGGGAAACCGCGGCCUCGGCGCUGCAACAGAGGAUUGAGCAUCA
B17: chrX:35959125:35959126:+_ENSMUSG00000000355_ENSMUST00000000365|mus_mus|FALSE|FALSE (ssRNA)
RNA: GGGAGUUCUACAGUCCGACGAUCAUUUGCUCCACUGAGUACAAAUUUGAUGGCUCCUUUAUCAACCUGCUGAUGUGGCAAGAUAAAAGGAUAUUUAUGAAGUAAUCUUAAAGUUGGAUAAAAAGGCCCUUCUCUUUGUCUAAACAACAGAGGAUUGAGCAUCA
B18: chr9:37357388:37357389:+_ENSG00000147905_ENST00000336755|hu_hu|FALSE|FALSE (ssRNA)
RNA: GGGAGUUCUACAGUCCGACGAUCUUGGACACAGAGAAUUGAGAUCUCCAUGGAUAUUCAGUAACUCUAGGAAUGGCUGAAAUUAAAAAAACAAAACCAAAAACUCACUUUAUUUAAUCAUAGAUAAUAAACACAGUGCCAGAACAACAGAGGAUUGAGCAUCA
B19: 49527313_49535755_592_CDS_ENSMUSG00000026764_ENSMUST00000028102|mouse|control|control (ssRNA)
RNA: GGGAGUUCUACAGUCCGACGAUCCAUGGUAUGAGUUUUUCCUGAUGAAGUCUGCCCAUAUGCAAAAAUUGUUCCAUUAUAACCCUCAAGGACAUCUUUGACAAUCUGCUUUGCACAGGCAUUGUAGACCUGCUCCUGGGUUGUCAACAGAGGAUUGAGCAUCA
B20: chr2:49628351:49628352:+_ENSMUSG00000026764_ENSMUST00000028102|mus_hu|FALSE|FALSE (ssRNA)
RNA: GGGAGUUCUACAGUCCGACGAUCACCGCAAAUAAUGGUAGAGCAGGUAUAUUGGGCUGGCACUGAUAACAAAAUUAAAGAAUGAAAAAAAUUUAAACAAAUGCAAAAUUGCCAUCUUCACAAAAUAAAUACUUCAAUAGAAUUCAACAGAGGAUUGAGCAUCA
B21: 90994690_90994914_4067_CDS_ENSMUSG00000040687_ENSMUST00000111370|mouse|control|control (ssRNA)
RNA: GGGAGUUCUACAGUCCGACGAUCGAGGUACCUGUCGAUCAUUUCCUGAGGACCCUGGUCCAUACCCAUUCCUUCUCUUUCCAACAUUACAGCAUCUAAGAAUGCAUCUUCCCAGAACUGCAUUUGGUCCCAUAAGGUAGAACGCAACAGAGGAUUGAGCAUCA
B22: chr7:130129250:130129251:+_ENSMUSG00000030779_ENSMUST00000052135|mus_mus|FALSE|FALSE (ssRNA)
RNA: GGGAGUUCUACAGUCCGACGAUCCUCCUCUGGUAAGAAGGGUGGUUUCUCUUUCUUCCCGAUUGCAUAGGCCUCUGCAUCUAUAGUUGGUAUUGCAUAUUUUCCAGUGUUUGUAAGCAUUGCACCUUUCAUGUUAGGAUCUUUCAACAGAGGAUUGAGCAUCA

biological target: T1, UNK ZnF1-3; assay: nsRBNS (natural sequence RNA bind-n-seq); RBNS binding buffer (assumed for nsRBNS): 25 mM Tris pH 7.5, 150 mM KCl, 3 mM MgCl2, 0.01% Triton X-100, 500 ug/ml BSA, 20 U/ml SUPERase-In, 4 C; UNK is unkempt and MSI1 is Musashi-1; names of the RNAs are library labels; protein concentration not given here; high values mean tight binding

| Binder | binding signal |
| --- | --- |
| B1 | 1.96 enrichment R |
| B2 | 0.688 enrichment R |
| B3 | 1.67 enrichment R |
| B4 | 7.63 enrichment R |
| B5 | 7.03 enrichment R |
| B6 | 1.79 enrichment R |
| B7 | 11.3 enrichment R |
| B8 | 1.47 enrichment R |
| B9 | 0.878 enrichment R |
| B10 | 1.29 enrichment R |
| B11 | 1.36 enrichment R |
| B12 | 0.875 enrichment R |
| B13 | 0.565 enrichment R |
| B14 | 0.906 enrichment R |
| B15 | 10 enrichment R |
| B16 | 1.48 enrichment R |
| B17 | 0.981 enrichment R |
| B18 | 1.15 enrichment R |
| B19 | 0.621 enrichment R |
| B20 | 4.72 enrichment R |
| B21 | 0.917 enrichment R |
| B22 | 0.384 enrichment R |
